Screening results from PubChem BioAssay.
Sampled rows, rich in hits. Any-hit rate of the full collection: about 4%.
TROY signal inh: blocks TROY-dependent signaling in reporter cells; Q293 LMP1-TROYcd NF-kB luciferase reporter, 4 h; inhibition, % at 10 µM; 360,000 compounds, 0.98% hits; AID 1347056;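 active means compounds whose plate-normalised and pattern-corrected inhibition of the luciferase reporter signal at the single screening dose is 50% or more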
TWEAK-Fn14 inh: inhibitors of TWEAK-Fn14 interaction signaling; TWEAK-stimulated Fn14 reporter cells, luciferase luminescence, 8 h; inhibition, % at 10 µM; 360,000 compounds, 2% hits; AID 1159606; in the data active means inhibition above about 50%
CF NFkB block: inhibitors of cystic fibrosis induced NF-kB; AID 588850; inhibition, % at 5 µM; 360,000 compounds, 0.86% hits; KKLEB NF-kB-GFP reporter, PAF-induced, GFP fluorescence overnight;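 active means at least 50% inhibition at 5 µM, scaled per plate between neutral and stimulator controls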;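 further: PAF is a Pseudomonas aeruginosa culture filtrate used as stimulus; plate controls were PAF-stimulated DMSO wells for no effect and unstimulated DMSO wells for full effect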
KKLEB tox: counter-screen for CF NF-kB inhibitors: cytotoxicity. KKLEB CF airway cells viability, ATPlite luminescence, overnight; active compounds read low; cells stimulated with P. aeruginosa culture filtrate. activity change (cytotoxicity), % at 5 µM. 360,000 compounds, 0.36% hits. AID 602141;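 active means corrected activity change at or below -50% at 5 µM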
Peg3 promoter: inhibitors of Peg3 promoter; HeLa PEG-Prom luciferase reporter, luminescence, overnight; inhibition, % at 20 µM; 360,000 compounds, 1.7% hits; AID 588405;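 active means inhibition of at least 50% at 20 µM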
HIF-2a block: blocks HIF-2a reporter activity | 786-0 RCC cells HIF-2a reporter, luciferase luminescence, overnight | inhibition, % at 18.8 µM | 360,000 compounds, 0.72% hits;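 active means inhibition of the luminescence signal of 40% or more relative to plate controls, in a single-dose primary screen at 18.75 µM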
Active calls of the source: *.

`CC(=O)c1ccc(-n2c(CCC(=O)O)ccc2-c2ccccc2)cc1` gave TROY signal inh 58.5*, TWEAK-Fn14 inh 75.8*, CF NFkB block 12.9, KKLEB tox -8.6, Peg3 promoter 20.0 and HIF-2a block -13.9.
For Nc1nc(N)c2cc(Sc3ccc4ccccc4c3)ccc2n1 the results were TROY signal inh 84.0*, TWEAK-Fn14 inh 52.1*, CF NFkB block 34.8, KKLEB tox -16.4, Peg3 promoter 106.6* and HIF-2a block 14.4.
For Nc1nc(N)c2cc(Sc3ccc(Cl)cc3)ccc2n1 the results were TROY signal inh 25.4, TWEAK-Fn14 inh 22.4, CF NFkB block 31.2, KKLEB tox -16.1, Peg3 promoter 103.9* and HIF-2a block -55.6.
`CSc1ccc(/C=C/C(=O)Nc2ccccc2)cc1` gave TROY signal inh 42.2, TWEAK-Fn14 inh 72.3*, CF NFkB block -3.9, KKLEB tox -24.2, Peg3 promoter -128.4 and HIF-2a block -114.4.
For CCOC(=O)CCSc1nc(C)c2cc(C)c(C)cc2n1 the results were TWEAK-Fn14 inh 81.5*, CF NFkB block 0.2, KKLEB tox 5.2, Peg3 promoter -85.8 and HIF-2a block -17.9.
For O=C(OCc1ccccc1)c1ccc(NCc2cc(O)ccc2O)cc1 the results were TROY signal inh 58.1*, TWEAK-Fn14 inh 107.1*, CF NFkB block 81.3*, KKLEB tox -55.8*, Peg3 promoter 92.1* and HIF-2a block 77.8*.
`O=C(O)c1ccc(NC2=C/C(=N/S(=O)(=O)c3ccccc3)c3ccccc3C2=O)cc1` gave TROY signal inh 50.4*, TWEAK-Fn14 inh 96.7*, CF NFkB block 89.1*, KKLEB tox -37.3, Peg3 promoter 10.3 and HIF-2a block 44.2*.
`Cc1ccc(/C=C2\CCC(C3CCCC3)C2=O)cc1` (configuration not stated) gave TROY signal inh 11.0, TWEAK-Fn14 inh 45.5, CF NFkB block 8.1, KKLEB tox 5.2, Peg3 promoter -264.9 and HIF-2a block -264.2.
COc1ccc(NC(=O)NC2CCCc3ccccc32)cc1OC (configuration not stated) was read as TROY signal inh 5.8, TWEAK-Fn14 inh -3.5, CF NFkB block 3.8, KKLEB tox 6.1, Peg3 promoter 11.2 and HIF-2a block 17.8.
`O=C1C=C(c2c(O)ccc3ccccc23)c2ccccc2C1=O` gave TROY signal inh 48.6, TWEAK-Fn14 inh 101.9*, CF NFkB block 88.4*, KKLEB tox -35.7, Peg3 promoter 106.8* and HIF-2a block 84.4*.
Screening COc1ccc(/C=N/n2c(C)nc3ccccc3c2=O)cc1 returned TROY signal inh -37.2, TWEAK-Fn14 inh 36.5, CF NFkB block -9.5, KKLEB tox 15.5, Peg3 promoter -109.8 and HIF-2a block -93.6.
COC(=O)c1ccc(/C=C/C(=O)OCC(=O)Nc2sccc2C(N)=O)cc1 was read as TROY signal inh 45.3, TWEAK-Fn14 inh 67.7*, CF NFkB block 29.6, KKLEB tox 0.5, Peg3 promoter 88.9* and HIF-2a block 5.5.
Screening CCC(C)N(C(=O)COC(=O)Cc1n[nH]c(=O)c2ccccc12)C1CCS(=O)(=O)C1 (configuration not stated) returned TROY signal inh 6.3, TWEAK-Fn14 inh -22.0, CF NFkB block -2.4, KKLEB tox -5.1, Peg3 promoter 5.6 and HIF-2a block 18.5.
`CCN1C(=O)CS/C1=N\S(=O)(=O)c1ccc(Cl)cc1` gave TROY signal inh -1.0, TWEAK-Fn14 inh 3.3, CF NFkB block 6.2, KKLEB tox -10.4, Peg3 promoter -14.0 and HIF-2a block 6.4.
Screening CCOC(=O)N1CCN(C(=O)c2ccc3c(c2)sc2nc(-c4ccccc4)cn23)CC1 returned TROY signal inh 58.6*, TWEAK-Fn14 inh 29.4, CF NFkB block -0.8, KKLEB tox -5.4, Peg3 promoter -168.6 and HIF-2a block -305.0.
Screening COc1cc(CNc2ccc3[nH]c(=O)[nH]c3c2)ccc1OCc1ccccc1Cl returned TROY signal inh -17.1, TWEAK-Fn14 inh 53.4*, CF NFkB block -6.5, KKLEB tox -6.8, Peg3 promoter -29.5 and HIF-2a block -106.1.
Screening C/C(=C/CCC(C)[C@H]1CC[C@@]2(C)C3=C(CC[C@]12C)[C@@]1(C)CCC(=O)C(C)(C)[C@@H]1CC3)C(=O)O (some centres not stated) returned TROY signal inh 53.5*, TWEAK-Fn14 inh 10.4, CF NFkB block 30.9, KKLEB tox 24.2, Peg3 promoter -8.3 and HIF-2a block 11.6.
`O=C(Nc1ccccc1)Nc1ccc(Br)cc1F` gave TROY signal inh -83.9, TWEAK-Fn14 inh -14.6, CF NFkB block -5.1, KKLEB tox 27.4, Peg3 promoter -347.4 and HIF-2a block -303.8.
O=C(O)CCCNS(=O)(=O)c1ccc2ccccc2c1 was read as TROY signal inh -0.3, TWEAK-Fn14 inh -3.9, CF NFkB block -1.5, KKLEB tox -5.8, Peg3 promoter 16.6 and HIF-2a block 22.9.
`O=C(c1ccc(S(=O)(=O)Cc2cc(F)ccc2F)c([N+](=O)[O-])c1)N1CCCC1` gave TROY signal inh 16.8, TWEAK-Fn14 inh 45.6, CF NFkB block 18.7, KKLEB tox -12.3, Peg3 promoter 29.1 and HIF-2a block -3.0.
For CCC12CC1(C(=O)OC)C(=O)N1CCc3c([nH]c4ccccc34)C12 (configuration not stated) the results were TROY signal inh 62.0*, TWEAK-Fn14 inh -28.6, CF NFkB block -12.1, KKLEB tox 12.6, Peg3 promoter 10.8 and HIF-2a block 19.1.
Screening O=C(Cc1csc(Nc2nc(=S)[nH]c3ccccc23)n1)N1CCN(c2cccc(Cl)c2)CC1 returned TROY signal inh 26.6, TWEAK-Fn14 inh -4.7, CF NFkB block 49.7, KKLEB tox -36.6, Peg3 promoter 81.7* and HIF-2a block -2.0.
Screening O=C(COc1ccccc1)N=C1SC2CS(=O)(=O)CC2N1c1ccccc1F (configuration not stated) returned TROY signal inh 3.3, TWEAK-Fn14 inh 4.2, CF NFkB block -8.5, KKLEB tox -0.2, Peg3 promoter 5.4 and HIF-2a block 1.1.
CN(c1ccccc1)c1nc(N)c([N+](=O)[O-])c(Nc2ccccc2)n1 was read as TROY signal inh -33.7, TWEAK-Fn14 inh -5.7, CF NFkB block 47.4, KKLEB tox -23.6, Peg3 promoter -8.8 and HIF-2a block -28.8.
For O=C(Cn1nnc(-c2cccc(C(F)(F)F)c2)n1)NNS(=O)(=O)c1cccc(C(F)(F)F)c1 the results were TROY signal inh 0.4, TWEAK-Fn14 inh -0.6, CF NFkB block 6.5, KKLEB tox 2.2, Peg3 promoter -3.4 and HIF-2a block 22.4.
`Cc1ccc(N(C)S(=O)(=O)c2cccc(C(=O)NC3CC(C)(C)NC(C)(C)C3)c2)cc1` gave TROY signal inh -8.8, TWEAK-Fn14 inh 11.3, CF NFkB block 2.7, KKLEB tox 3.0, Peg3 promoter -8.0 and HIF-2a block 21.6.
Screening COc1ccc(C2c3sc(=O)[nH]c3SC3C(=O)N(c4ccccc4)C(=O)C32)cc1 (configuration not stated) returned TROY signal inh -32.5, TWEAK-Fn14 inh -18.8, CF NFkB block -4.1, KKLEB tox 6.2, Peg3 promoter -26.3 and HIF-2a block -65.2.
